The full data set covers some 8,800 targets. This sample favours those with a hit. About 0.5% of all pairs of compound and target were hits. Unmarked numbers belong to inactive results.
Tests used:
Experiment in all cases: log2 fold change, soluble protein after heating vs DMSO (PISA); higher = thermal stabilisation; K562 lysate, 10 uM; active = over 0.2 and 3.5 SD of the protein, either way, in both replicates (recomputed)
[1] = compound: CCCS(=O)(=O)Nc1ccc(F)c(C(=O)c2c[nH]c3ncc(-c4ccc(Cl)cc4)cc23)c1F [vemurafenib]
In short: (§1)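 Dounce homogenisation of K562 pellets in PBS pH 7.4 with 1 mM MgCl2 produced a crude extract, used at 1 mg/mL protein. Exposure to 10 μM compound lasted 30 min, and aliquots were then heated for 3 min across 48°C-58°C, pooled and brought to 0.5% NP-40 at 4°C. The supernatant after 21,000xg for 90 min was quantified by TMTpro 16plex LC-MS/MS with channel sums equalised. Duplicate values are given as log-two fold change in thermal stability relative to solvent controls.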

[2] = compound: CCCS(=O)(=O)Nc1ccc(F)c(C(=O)c2c[nH]c3ncc(Cl)cc23)c1F
In short: as §1

[3] = compound: CCN(CCCOc1ccc2c(Nc3cc(CC(=O)Nc4cccc(F)c4)[nH]n3)ncnc2c1)CCOP(=O)(O)O [barasertib]
In short: as §1

[4] = compound: CC[C@@H]1C(=O)N(C)c2cnc(Nc3ccc(C(=O)NC4CCN(C)CC4)cc3OC)nc2N1C1CCCC1
In short: as §1

[5] = compound: CC[C@@H]1C(=O)N(C)c2cnc(Nc3ccc(C(=O)N[C@H]4CC[C@H](N5CCN(CC6CC6)CC5)CC4)cc3OC)nc2N1C(C)C [volasertib]
In short: as §1

[6] = compound: CCn1c(C(=O)N(C2CC2)C2CC2)cc2c3c(ncn3C)c(Nc3cc(C)n(C)n3)nc21
In short: as §1

[7] = compound: CCn1cc(-c2ccnc3[nH]c(-c4cccc(CN(C)C)c4)cc23)c(-c2ccc(NC(=O)N(C)C)cc2)n1
In short: as §1

[8] = compound: CN1CCC(CNc2ccc3ncc(-c4cccc(OC(F)(F)F)c4)n3n2)CC1
In short: as §1

[9] = compound: CN1CCN(CCOc2cc(OC3CCOCC3)c3c(Nc4c(Cl)ccc5c4OCO5)ncnc3c2)CC1 [saracatinib]
In short: as §1

[10] = compound: CN1CCN(c2nc(C3=C(c4c[nH]c5ccccc45)C(=O)NC3=O)c3ccccc3n2)CC1 [sotrastaurin]
In short: as §1

Sequence of UniProt Q70CQ2 (Q70CQ2 whole entry, looked up): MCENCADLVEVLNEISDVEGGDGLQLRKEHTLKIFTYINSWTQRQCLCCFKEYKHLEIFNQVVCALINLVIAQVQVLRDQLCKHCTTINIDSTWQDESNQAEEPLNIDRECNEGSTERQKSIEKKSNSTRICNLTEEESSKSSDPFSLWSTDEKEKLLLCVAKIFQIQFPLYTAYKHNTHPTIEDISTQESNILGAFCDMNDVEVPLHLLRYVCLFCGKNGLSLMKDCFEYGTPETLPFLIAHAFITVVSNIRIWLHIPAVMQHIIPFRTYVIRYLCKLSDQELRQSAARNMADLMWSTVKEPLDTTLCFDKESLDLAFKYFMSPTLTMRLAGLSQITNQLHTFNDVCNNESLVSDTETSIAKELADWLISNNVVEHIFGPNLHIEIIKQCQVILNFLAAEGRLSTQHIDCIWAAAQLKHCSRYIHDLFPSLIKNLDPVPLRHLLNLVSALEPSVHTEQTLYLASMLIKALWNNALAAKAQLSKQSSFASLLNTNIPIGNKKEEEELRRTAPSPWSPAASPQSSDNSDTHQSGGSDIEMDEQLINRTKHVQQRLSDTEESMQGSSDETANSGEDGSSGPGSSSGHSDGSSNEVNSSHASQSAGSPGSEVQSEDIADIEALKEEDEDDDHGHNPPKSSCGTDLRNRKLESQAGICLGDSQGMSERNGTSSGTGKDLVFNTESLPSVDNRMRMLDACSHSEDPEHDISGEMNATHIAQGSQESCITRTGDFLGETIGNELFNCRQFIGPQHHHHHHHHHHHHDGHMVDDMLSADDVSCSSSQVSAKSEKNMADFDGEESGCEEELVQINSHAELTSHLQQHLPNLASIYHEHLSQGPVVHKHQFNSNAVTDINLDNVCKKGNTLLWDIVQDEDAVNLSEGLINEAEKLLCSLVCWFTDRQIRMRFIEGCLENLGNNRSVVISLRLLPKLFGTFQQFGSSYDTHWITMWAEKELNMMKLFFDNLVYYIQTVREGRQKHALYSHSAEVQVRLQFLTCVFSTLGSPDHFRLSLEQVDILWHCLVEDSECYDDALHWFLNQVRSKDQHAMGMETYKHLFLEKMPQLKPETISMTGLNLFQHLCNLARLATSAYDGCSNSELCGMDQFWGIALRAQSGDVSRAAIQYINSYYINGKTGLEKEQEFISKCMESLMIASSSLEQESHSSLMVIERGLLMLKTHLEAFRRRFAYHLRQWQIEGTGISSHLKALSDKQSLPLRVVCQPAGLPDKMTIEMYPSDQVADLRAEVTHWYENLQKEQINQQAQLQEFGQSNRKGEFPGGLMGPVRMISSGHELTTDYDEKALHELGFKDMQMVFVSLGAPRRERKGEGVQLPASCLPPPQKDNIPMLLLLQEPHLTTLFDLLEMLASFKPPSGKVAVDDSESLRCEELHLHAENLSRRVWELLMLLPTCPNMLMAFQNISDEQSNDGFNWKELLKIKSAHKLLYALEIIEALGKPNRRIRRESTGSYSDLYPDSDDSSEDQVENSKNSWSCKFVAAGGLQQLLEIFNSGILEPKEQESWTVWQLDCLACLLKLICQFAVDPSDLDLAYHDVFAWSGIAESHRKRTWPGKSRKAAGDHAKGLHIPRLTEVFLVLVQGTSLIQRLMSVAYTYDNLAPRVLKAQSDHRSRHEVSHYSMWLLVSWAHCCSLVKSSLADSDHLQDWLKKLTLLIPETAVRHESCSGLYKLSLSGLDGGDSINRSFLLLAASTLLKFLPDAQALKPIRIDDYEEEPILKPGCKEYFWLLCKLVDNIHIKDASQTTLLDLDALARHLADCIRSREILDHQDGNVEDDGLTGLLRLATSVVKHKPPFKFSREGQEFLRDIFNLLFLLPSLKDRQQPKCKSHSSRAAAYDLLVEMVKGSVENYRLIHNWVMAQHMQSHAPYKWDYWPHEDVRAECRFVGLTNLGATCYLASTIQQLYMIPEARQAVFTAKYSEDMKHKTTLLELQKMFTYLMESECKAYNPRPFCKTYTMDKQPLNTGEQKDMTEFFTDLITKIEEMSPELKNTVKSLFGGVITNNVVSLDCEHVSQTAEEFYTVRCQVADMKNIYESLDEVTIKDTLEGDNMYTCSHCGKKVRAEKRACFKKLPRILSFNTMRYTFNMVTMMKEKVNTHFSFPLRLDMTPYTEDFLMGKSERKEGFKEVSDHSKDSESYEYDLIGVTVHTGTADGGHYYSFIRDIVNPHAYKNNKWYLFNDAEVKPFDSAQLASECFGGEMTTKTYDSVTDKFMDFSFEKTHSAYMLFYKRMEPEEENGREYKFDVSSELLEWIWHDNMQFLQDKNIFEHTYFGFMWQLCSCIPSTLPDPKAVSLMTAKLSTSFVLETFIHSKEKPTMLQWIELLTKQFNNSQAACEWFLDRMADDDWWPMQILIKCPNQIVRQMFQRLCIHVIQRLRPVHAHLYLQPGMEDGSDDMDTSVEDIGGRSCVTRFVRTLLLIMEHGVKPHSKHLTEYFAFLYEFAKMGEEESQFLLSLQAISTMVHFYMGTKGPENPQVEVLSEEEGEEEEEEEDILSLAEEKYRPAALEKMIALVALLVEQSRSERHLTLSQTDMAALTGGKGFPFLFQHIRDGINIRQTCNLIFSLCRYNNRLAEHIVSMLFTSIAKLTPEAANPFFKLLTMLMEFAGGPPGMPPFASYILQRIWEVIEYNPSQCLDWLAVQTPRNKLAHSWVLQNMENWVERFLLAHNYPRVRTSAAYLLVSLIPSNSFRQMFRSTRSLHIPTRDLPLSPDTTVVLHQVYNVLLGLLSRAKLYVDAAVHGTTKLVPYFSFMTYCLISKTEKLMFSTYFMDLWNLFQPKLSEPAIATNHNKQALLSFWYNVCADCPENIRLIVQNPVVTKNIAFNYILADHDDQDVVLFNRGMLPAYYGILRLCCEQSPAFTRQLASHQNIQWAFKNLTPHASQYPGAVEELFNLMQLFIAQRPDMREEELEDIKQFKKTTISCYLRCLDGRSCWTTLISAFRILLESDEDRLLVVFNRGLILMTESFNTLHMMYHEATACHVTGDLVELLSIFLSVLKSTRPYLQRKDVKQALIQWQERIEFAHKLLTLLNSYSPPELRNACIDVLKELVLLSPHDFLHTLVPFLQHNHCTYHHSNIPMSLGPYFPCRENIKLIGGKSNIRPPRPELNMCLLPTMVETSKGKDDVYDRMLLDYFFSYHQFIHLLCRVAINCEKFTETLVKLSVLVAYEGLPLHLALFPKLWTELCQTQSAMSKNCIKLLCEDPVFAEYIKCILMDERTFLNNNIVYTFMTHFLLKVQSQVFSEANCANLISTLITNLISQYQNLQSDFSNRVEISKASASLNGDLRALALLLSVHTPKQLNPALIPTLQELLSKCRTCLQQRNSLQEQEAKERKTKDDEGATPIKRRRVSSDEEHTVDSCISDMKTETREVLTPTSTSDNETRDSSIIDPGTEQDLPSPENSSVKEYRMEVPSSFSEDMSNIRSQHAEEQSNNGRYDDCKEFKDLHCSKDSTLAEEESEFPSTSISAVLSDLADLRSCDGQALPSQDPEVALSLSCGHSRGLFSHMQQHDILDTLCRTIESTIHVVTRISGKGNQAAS
Sequence of UniProt A4D1P6 (A4D1P6 whole entry, looked up): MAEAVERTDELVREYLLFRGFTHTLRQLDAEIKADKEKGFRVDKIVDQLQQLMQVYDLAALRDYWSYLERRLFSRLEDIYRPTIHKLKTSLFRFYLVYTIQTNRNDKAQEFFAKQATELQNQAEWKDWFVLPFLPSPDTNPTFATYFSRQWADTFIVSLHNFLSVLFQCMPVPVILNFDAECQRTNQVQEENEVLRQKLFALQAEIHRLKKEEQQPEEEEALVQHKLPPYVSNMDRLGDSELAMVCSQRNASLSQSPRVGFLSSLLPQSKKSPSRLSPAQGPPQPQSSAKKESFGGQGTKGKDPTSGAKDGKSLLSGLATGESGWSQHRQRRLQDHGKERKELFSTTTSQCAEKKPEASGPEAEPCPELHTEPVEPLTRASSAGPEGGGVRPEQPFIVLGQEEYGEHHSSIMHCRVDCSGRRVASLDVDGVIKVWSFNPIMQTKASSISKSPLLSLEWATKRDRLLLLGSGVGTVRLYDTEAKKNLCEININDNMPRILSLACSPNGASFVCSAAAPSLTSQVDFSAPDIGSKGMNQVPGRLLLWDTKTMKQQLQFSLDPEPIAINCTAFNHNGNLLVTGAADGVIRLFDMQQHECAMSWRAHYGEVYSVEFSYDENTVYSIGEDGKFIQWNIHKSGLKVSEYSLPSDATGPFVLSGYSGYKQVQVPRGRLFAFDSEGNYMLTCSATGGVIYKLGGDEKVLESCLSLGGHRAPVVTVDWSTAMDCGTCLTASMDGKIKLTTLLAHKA
Sequence of UniProt Q96AX1 (Q96AX1 whole entry, looked up): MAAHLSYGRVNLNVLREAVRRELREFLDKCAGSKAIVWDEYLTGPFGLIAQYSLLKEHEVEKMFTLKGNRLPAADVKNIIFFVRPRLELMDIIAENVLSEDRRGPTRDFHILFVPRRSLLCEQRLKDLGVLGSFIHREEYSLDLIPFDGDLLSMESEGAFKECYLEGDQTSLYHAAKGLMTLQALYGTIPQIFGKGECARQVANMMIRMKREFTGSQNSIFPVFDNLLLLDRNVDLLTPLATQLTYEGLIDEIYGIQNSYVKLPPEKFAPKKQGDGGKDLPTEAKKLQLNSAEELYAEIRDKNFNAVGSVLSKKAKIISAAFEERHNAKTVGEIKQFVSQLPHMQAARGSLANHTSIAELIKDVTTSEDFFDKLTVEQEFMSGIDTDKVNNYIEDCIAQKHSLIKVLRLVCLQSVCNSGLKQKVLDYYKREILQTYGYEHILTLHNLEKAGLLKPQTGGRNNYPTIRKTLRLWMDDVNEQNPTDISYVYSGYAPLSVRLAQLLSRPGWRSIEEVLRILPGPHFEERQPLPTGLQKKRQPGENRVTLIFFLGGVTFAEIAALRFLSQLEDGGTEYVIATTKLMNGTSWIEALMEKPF

Row | Target | log2 fold change [1] | log2 fold change [2] | log2 fold change [3] | log2 fold change [4] | log2 fold change [5] | log2 fold change [6] | log2 fold change [7] | log2 fold change [8] | log2 fold change [9] | log2 fold change [10]
1 | WDR77 (UniProt Q9BQA1) | -0.095 | -0.012 | -0.045 | -0.029 | 0.004 | 0.022 | -0.004 | 0.011 | -0.032 | 0.001
2 | USP9X (UniProt Q93008) | -0.013 | 0.014 | 0.038 | -0.065 | -0.053 | 0.033 | -0.042 | -0.036 | 0.03 | 0.007
3 | WDR7 (UniProt Q9Y4E6) | -0.005 | -0.035 | -0.019 | -0.041 | -0.057 | 0.029 | -0.007 | 0.047 | -0.018 | 0.01
4 | VRK1 (UniProt Q99986) | 0.024 | 0.024 | -0.002 | -0.051 | -0.03 | 0 | -0.041 | 0.031 | 0.002 | 0.178
5 | WDR3 (UniProt Q9UNX4) | -0.01 | 0.011 | 0.042 | -0.063 | -0.043 | 0.01 | -0.024 | 0.019 | 0.002 | 0.062
6 | WDR91 (UniProt A4D1P6) | -0.096 | 0.028 | 0.046 | -0.043 | -0.023 | 0.055 | -0.01 | 0.041 | 0.067 | 0.019
7 | USP10 isoform 2 (UniProt Q14694) | 0.021 | 0.013 | 0.002 | -0.005 | -0.039 | 0.013 | -0.079 | 0 | 0.005 | 0.008
8 | ZC3H11A (UniProt O75152) | 0.104 | 0.084 | 0.055 | 0.03 | -0.022 | 0 | 0.283 | -0.182 | -0.016 | 0.013
9 | YME1L1 (UniProt Q96TA2) | 0.01 | 0.011 | 0.036 | -0.008 | -0.02 | 0.035 | 0.181 | -0.088 | 0.037 | 0.055
10 | VPS33A (UniProt Q96AX1) | -0.012 | 0.022 | 0.037 | 0.018 | -0.042 | 0.018 | -0.041 | -0.033 | -0.001 | 0.03
11 | ZMYM1 (UniProt Q5SVZ6) | 0.011 | -0.017 | 0.05 | -0.033 | -0.124 | 0.017 | -0.272 (active) | 0.127 | 0.013 | 0.05
12 | USP34 (UniProt Q70CQ2) | 0.006 | 0.039 | 0.048 | -0.054 | -0.052 | 0.014 | 0.027 | -0.079 | 0.026 | -0.008
13 | ZFYVE19 (UniProt Q96K21) | 0 | 0.02 | 0.016 | 0.077 | 0.023 | 0.006 | -0.232 (active) | 0.126 | -0.027 | 0.013
14 | ZFPM1 (UniProt Q8IX07) | 0.088 | 0.007 | 0.031 | -0.017 | 0.02 | -0.042 | -0.001 | -0.021 | 0.014 | -0.009
15 | WDR6 (UniProt Q9NNW5) | 0.008 | -0.007 | 0.013 | -0.006 | -0.029 | -0.009 | -0.053 | 0.033 | 0.01 | 0.116
